# According to the supplement of paper PMC11865577:
# System: SARS-CoV-2 low-rank motif (SARS-low)
# Assay: normalised indicator fluorescence (fraction of RNA + indicator signal without compound); higher = less displacement of indicator (weaker competition)
# Conditions: compound concentration: 5 uM, 30 min
# How it was run: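 For the displacement screen, RNA and a TO-PRO-1 or TO-PRO-3 indicator were held in 20 mM phosphate pH 7.0 with 20 mM NaCl and 80 mM KCl in 96-well plates. After adding 0.25 μL of each 1 mM DMSO stock (about 5 uM final) and waiting 30 min, fluorescence was measured on an Infinite 200 PRO with excitation at 485 or 620 nm. Each value is the mean of two independent experiments, expressed as blank-subtracted indicator fluorescence relative to the no-compound RNA-plus-indicator signal.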
# [1] = indicator: TO-PRO-1 0.1 uM, RNA concentration: 0.1 uM
# [2] = indicator: TO-PRO-3 0.5 uM, RNA concentration: 0.5 uM
SMILES,normalised indicator fluorescence [1],normalised indicator fluorescence [2]
Oc1ccc(OCc2ccccc2)cc1 [Monobenzone],1.17,1.21
O=C1O[C@H]([C@@H](O)CO)C(O)=C1O [L(+)-Ascorbic acid],1.18,1.24
COc1ccc(C(=C2C(=O)Nc3ccccc32)c2ccc(OC)cc2)cc1,1.38,1.17
O=C(Nc1nc2ccc(NC(=O)C34CC5CC(CC(C5)C3)C4)cc2s1)c1ccccc1,1.49,1.12
CC(C)N(CCCCOCC(=O)NS(C)(=O)=O)c1cnc(-c2ccccc2)c(-c2ccccc2)n1 [Selexipag],1.21,1.13
Cc1c(C)c2c(c(C)c1O)CCC(C)(C(=O)O)O2 (centres undefined) [Trolox],1.24,1.07
COC1=C(OC)C(=O)C(CCCCCCCCCCO)=C(C)C1=O [Idebenone],1.21,1.12
OC[C@H]1O[C@@H](Oc2ccc(O)cc2)[C@H](O)[C@@H](O)[C@@H]1O [Arbutin],1.1,1.25
CC(=O)O[C@H]1C[C@@]2(C)[C@@H](C[C@@H](O)[C@H]3[C@@]4(C)CC[C@@H](O)[C@@H](C)[C@@H]4CC[C@@]32C)/C1=C(\CCC=C(C)C)C(=O)O [Sodium fusidate],1.11,1.04
CC(=O)Oc1c(C)c(C)c2c(c1C)CCC(C)(CCC[C@H](C)CCC[C@H](C)CCCC(C)C)O2 (some centres undefined) [Vitamin E Acetate],1.05,1.21
COC1=CC(=O)c2ccccc2C1=O [2-Methoxynaphthoquinone],1.19,1.12
COC1=C2C[C@@H](C)C[C@H](OC)[C@H](O)[C@@H](C)/C=C(\C)[C@H](OC(N)=O)[C@@H](OC)/C=C\C=C(/C)C(=O)NC(=CC1=O)C2=O [Geldanamycin],1.15,1.36
